# Assay results reported in PubChem BioAssay (NCATS).
# Inconclusive results are not listed. Where a call stands in place of a potency, no number is given. The source made the active and inactive calls. Calls follow the shape of the dose curve; as a rule, active = well fitted curve in the direction sought with a large enough effect; inconclusive = small, poorly fitted or top-dose-only effect, or another doubt; inactive = no such curve, though single readings can be large; an effect the other way counts as inactive or inconclusive.
# Key:
# [1] = target: Glutathione peroxidase 1 (Homo sapiens) (UniProt P07203); assay: Primary qHTS Assay for Inhibitors of Recombinant Selenoprotein Glutathione Peroxidase 1 (GPX1) (AID 1845191); conditions: recombinant GPX1, GR-coupled NADPH fluorescence, 15 min; series mostly up to 48.8 µM; also: nearly all actives have a fitted effect of over 65% in size
# In short: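 10 nM GPX1 + cpd, 30 min RT; start w/ 1 mM GSH, 0.5 mM cumene hydroperoxide, 0.5 mM NADPH, 100 nM GR, 0.01% BSA; buffer 50 mM Tris-HCl pH 7.5, 2 mM EDTA, 150 mM NaCl; Fl 340/450, 0 & 15 min.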
# [2] = target: Phospholipid hydroperoxide glutathione peroxidase GPX4 (Homo sapiens) (UniProt P36969); assay: Primary qHTS Assay for Inhibitors of Recombinant Selenoprotein Glutathione Peroxidase 4 (GPX4) (AID 1845192); conditions: recombinant GPX4, GR-coupled NADPH fluorescence, 15 min; series mostly up to 50 µM; also: nearly all actives have a fitted effect of over 65% in size; also: potency is read from the fitted curve at half-maximal effect
# In short: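 NADPH consumption, followed by fluorescence at 340/450 nm between 0 and 15 min, reports GPX4 activity via coupled glutathione reductase (100 nM). Enzyme 200 nM was pre-exposed to compound 30 min; 0.5 mM cumene hydroperoxide and 1 mM GSH served as substrates.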
# [3] = target: Luciferin 4-monooxygenase (Photinus pyralis) (UniProt P08659); assay: Primary firefly luciferase (FLuc) qHTS assay for identification of artifact compounds. (AID 1845220); conditions: purified firefly luciferase, luminescence, 5 min; series mostly up to 54.1 µM; also: nearly all actives have a fitted effect of over 60% in size
# In short: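 Compounds sat 15 min at room temperature with 10 uM luciferin and 10 uM ATP (pH 7.6 Tris acetate). Firefly luciferase (10 nM final) was then added, and luminescence was read 5 min later. Data normalized to no-enzyme and DMSO controls were Hill-fitted.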
# [4] = Primary fluorescence-based thiol-reactive (MSTI) qHTS assay for identification of artifact compounds. (AID 1845221); conditions: MSTI thiol-reactivity probe, 1 h; series mostly up to 53.8 µM;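 also: thiol-reactive compounds lower the probe fluorescence signal; nearly all actives have a fitted effect of over 65% in size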
# In short: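 Compounds were incubated 1 h at room temperature in the dark with the MSTI probe (4 uM) in PBS pH 7.4, 2% DMSO. Signals were normalized between Acetyl-MSTI and MSTI.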
# [5] = system: Nanoluciferase (engineered Oplophorus gracilirostris luciferase); assay: Primary Nanoluciferase (NLuc) qHTS assay for identification of artifact compounds. (AID 1845222); conditions: NLuc-conditioned medium, Nano-Glo luminescence, 5 min; series mostly up to 54.1 µM
# In short: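 Luminescence from secreted NLuc (filtered, 1:55-diluted S16 cell medium) read 5 min after Nano-Glo substrate; compounds preincubated 15 min, RT. Hill fits of inhibition normalized to DMSO and no-enzyme.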
# [6] = Primary redox qHTS assay for identification of artifact compounds. (AID 1845223); conditions: Amplex Red/HRP redox cycling with DTT, fluorescence; series mostly up to 53.8 µM
# In short: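 Amplex Red (25 uM) and HRP (250 mU/mL) in HBSS, with compounds for 15 min, then 250 uM DTT for 30 min, room temperature, dark. Fluorescence 525/598 nm read; normalized to DMSO and 10 uM DA3003; Hill fit.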
# Chain of Glutathione peroxidase 1 (Homo sapiens) (P07203 whole entry, looked up): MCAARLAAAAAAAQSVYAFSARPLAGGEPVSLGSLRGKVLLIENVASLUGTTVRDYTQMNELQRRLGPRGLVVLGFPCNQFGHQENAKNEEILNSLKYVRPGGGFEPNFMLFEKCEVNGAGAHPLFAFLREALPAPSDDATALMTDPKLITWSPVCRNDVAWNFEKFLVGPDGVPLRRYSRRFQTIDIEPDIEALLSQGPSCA
# Chain of Phospholipid hydroperoxide glutathione peroxidase GPX4 (Homo sapiens) (P36969 whole entry, looked up): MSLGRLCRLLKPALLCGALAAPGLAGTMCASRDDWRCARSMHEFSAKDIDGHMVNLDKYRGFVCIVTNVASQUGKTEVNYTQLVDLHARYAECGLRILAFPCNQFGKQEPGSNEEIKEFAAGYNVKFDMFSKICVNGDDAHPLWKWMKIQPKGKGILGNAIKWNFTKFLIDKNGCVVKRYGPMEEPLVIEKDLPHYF
compound,measurement,setting,value
CC(=O)O[C@]1(C(C)=O)CC[C@H]2[C@@H]3C=C(Cl)C4=CC(=O)CC[C@]4(C)[C@H]3CC[C@@]21C,Potency,[1],inactive
same,Potency,[2],inactive
Cc1cc(C)cc(OCC2CNC(=O)O2)c1 (configuration not stated),Potency,[1],inactive
same,Potency,[2],inactive
CCCCCCCCCCCCCC(=O)OC(C)C,Potency,[1],inactive
same,Potency,[2],inactive
NS(=O)(=O)c1cc(C(=O)O)cc(N2CCCC2)c1Oc1ccccc1,Potency,[1],inactive
same,Potency,[2],inactive
CCCCC(CC)CN1CN(CC(CC)CCCC)CC(C)(N)C1 (configuration not stated),Potency,[1],inactive
same,Potency,[2],inactive
C[N+]1(C)CCC(=C(c2ccccc2)c2ccccc2)CC1,Potency,[1],inactive
same,Potency,[2],inactive
N[C@H](C(=O)O)[C@@H](O)c1ccc(O)c(O)c1,Potency,[1],inactive
same,Potency,[2],inactive
CCOc1ccccc1C(N)=O,Potency,[1],inactive
same,Potency,[2],inactive
COc1ccc(CN(CCN(C)C)c2ncccn2)cc1,Potency,[1],inactive
same,Potency,[2],inactive
CC1CCc2c(N3CCC(O)CC3)c(F)cc3c(=O)c(C(=O)O)cn1c23 (configuration not stated),Potency,[1],inactive
same,Potency,[2],inactive
CCOC(=O)[C@H](CCc1ccccc1)N[C@@H](C)C(=O)N1[C@H](C(=O)O)C[C@@H]2CCC[C@@H]21,Potency,[1],inactive
same,Potency,[2],inactive
COc1cc(NS(=O)(=O)c2ccc(N)cc2)ncn1,Potency,[1],inactive
same,Potency,[2],inactive
CCCCCN=C(N)N/N=C/c1c[nH]c2ccc(OC)cc12,Potency,[1],inactive
same,Potency,[2],inactive
Nc1ccc(C(=O)NCC(=O)O)cc1,Potency,[1],inactive
same,Potency,[2],inactive
CCN(CC)CCOC(=O)C(Cc1cccc2ccccc12)CC1CCCO1 (configuration not stated),Potency,[1],inactive
same,Potency,[2],inactive
O=C(O)CCNC(=O)c1ccccc1,Potency,[1],inactive
same,Potency,[2],inactive
CN(CCCN1c2ccccc2CCc2ccccc21)CC(=O)c1ccc(Cl)cc1,Potency,[1],inactive
same,Potency,[2],inactive
NS(=O)(=O)c1ccc(Cl)c(S(N)(=O)=O)c1,Potency,[1],inactive
same,Potency,[2],inactive
CC(CNC1CCCCC1)OC(=O)c1ccccc1 (configuration not stated),Potency,[1],inactive
same,Potency,[2],inactive
CCOc1ccccc1OCCN[C@H](C)Cc1ccc(OC)c(S(N)(=O)=O)c1,Potency,[1],inactive
same,Potency,[2],inactive
O=C(O)CCC(=O)Nc1ccc(S(=O)(=O)Nc2nccs2)cc1,Potency,[1],inactive
same,Potency,[2],inactive
O=C(Nc1cccc(C2=NCCN2)c1)Nc1cccc(C2=NCCN2)c1,Potency,[1],inactive
same,Potency,[2],inactive
CCCCCCCCCCCCOCCOCCOCCOCCOCCOCCOCCOCCOCCO,Potency,[1],inactive
same,Potency,[2],inactive
CCC1Nc2cc(Cl)c(S(N)(=O)=O)cc2S(=O)(=O)N1 (configuration not stated),Potency,[1],inactive
same,Potency,[2],inactive
CC(=O)OCC(=O)[C@H]1CC[C@H]2[C@@H]3CCC4=CC(=O)CC[C@]4(C)[C@H]3CC[C@]12C,Potency,[1],inactive
same,Potency,[2],inactive
CCN1CCCC(OC(=O)C(c2ccccc2)c2ccccc2)C1 (configuration not stated),Potency,[1],inactive
same,Potency,[2],inactive
CC(C)Cc1ccc(CC(=O)O)cc1,Potency,[1],inactive
same,Potency,[2],inactive
CCCCC(CC)COC(=O)c1ccc(N(C)C)cc1 (configuration not stated),Potency,[1],inactive
same,Potency,[2],inactive
CC(=O)Nc1ccc(OC(=O)c2ccccc2OC(C)=O)cc1,Potency,[1],inactive
same,Potency,[2],inactive
O=C(NC1CCN(CCc2c[nH]c3ccccc23)CC1)c1ccccc1,Potency,[1],inactive
same,Potency,[2],inactive
CO[C@H]1C=CO[C@@]2(C)Oc3c(C)c(O)c4c(O)c(c(/C=N/N5CCN(C)CC5)c(O)c4c3C2=O)NC(=O)/C(C)=C\C=C[C@H](C)[C@H](O)[C@@H](C)[C@@H](O)[C@@H](C)[C@H](OC(C)=O)[C@@H]1C,Potency,[1],inactive
same,Potency,[2],17.8 µM (active)
COc1ccc(-c2cc(C(F)F)nn2-c2ccc(S(N)(=O)=O)cc2)cc1F,Potency,[1],inactive
same,Potency,[2],inactive
CCOc1ccc(NC(C)=O)cc1,Potency,[1],inactive
same,Potency,[2],inactive
NC(=O)c1ccccc1O,Potency,[1],inactive
same,Potency,[2],inactive
COc1cc(N)c(Cl)cc1C(=O)NC1CCN(Cc2ccccc2)CC1,Potency,[1],inactive
same,Potency,[2],inactive
CCc1ccc(C(=O)C(C)CN2CCCCC2)cc1 (configuration not stated),Potency,[1],inactive
same,Potency,[2],inactive
C=C[C@H]1CN2CC[C@H]1C[C@@H]2[C@@H](O)c1ccnc2ccc(OC)cc12,Potency,[1],inactive
same,Potency,[2],inactive
CNCCCCOc1ccccc1Cc1ccccc1,Potency,[1],inactive
same,Potency,[2],inactive
CN(C)CCOC(=O)C(c1ccccc1)C1(O)CCCC1 (configuration not stated),Potency,[1],inactive
same,Potency,[2],inactive
OCCOCCN1CCN(C2=Nc3ccccc3Sc3ccccc32)CC1,Potency,[1],inactive
same,Potency,[2],inactive
C[C@@]12C(=O)OC(=O)[C@]1(C)C1CCC2O1,Potency,[1],inactive
same,Potency,[2],inactive
Cc1ccc(-c2ncc(Cl)cc2-c2ccc(S(C)(=O)=O)cc2)cn1,Potency,[1],inactive
same,Potency,[2],inactive
Nc1nc(-c2ccccc2)c(Br)c(=O)[nH]1,Potency,[1],inactive
same,Potency,[2],inactive
O=C1c2cccc3c2[C@H](CCC3)CN1[C@@H]1CN2CCC1CC2,Potency,[1],inactive
same,Potency,[2],inactive
COc1ccc(C(Cl)=C(c2ccc(OC)cc2)c2ccc(OC)cc2)cc1,Potency,[1],inactive
same,Potency,[2],inactive
COc1ccc(C(=O)c2ccccc2O)c(O)c1,Potency,[1],inactive
same,Potency,[2],inactive
c1ccc(CC2=NCCN2)cc1,Potency,[1],inactive
same,Potency,[2],inactive
NC(=O)C1(N2CCCCC2)CCN(CCCC(=O)c2ccc(F)cc2)CC1,Potency,[1],inactive
same,Potency,[2],inactive
COC(=O)C(c1ccccc1Cl)N1CCc2sccc2C1 (configuration not stated),Potency,[1],inactive
same,Potency,[2],inactive
CCOc1cc(OCC)c(C(=O)CCC(=O)O)cc1OCC,Potency,[1],inactive
same,Potency,[2],inactive
CCN(CC)CCOC(=O)C1(c2ccccc2)CCCC1,Potency,[1],inactive
same,Potency,[2],inactive
CN1CCC(OC(c2ccccc2)c2ccccc2)CC1,Potency,[1],inactive
same,Potency,[2],inactive
CCCCC(CC)COC(=O)/C=C/c1ccc(OC)cc1 (configuration not stated),Potency,[1],inactive
same,Potency,[2],inactive
CN(Cc1ccc(C(C)(C)C)cc1)Cc1cccc2ccccc12,Potency,[1],inactive
same,Potency,[2],inactive
O=C(O)P(=O)(O)O,Potency,[1],inactive
same,Potency,[2],inactive
CCc1nn(CCCN2CCN(c3cccc(Cl)c3)CC2)c(=O)n1CCOc1ccccc1,Potency,[1],inactive
same,Potency,[2],inactive
CC(C(=O)O)c1cccc(Oc2ccccc2)c1 (configuration not stated),Potency,[1],inactive
same,Potency,[2],inactive
CCOC(=O)c1ccc(N)cc1,Potency,[1],inactive
same,Potency,[2],inactive
O=C1C(=O)c2ccccc2C(O)=C1C1CCC(c2ccc(Cl)cc2)CC1 (configuration not stated),Potency,[1],inactive
same,Potency,[2],inactive
CCCCCCCCCCC[C@@H](C[C@@H]1OC(=O)[C@H]1CCCCCC)OC(=O)[C@H](CC(C)C)NC=O,Potency,[1],inactive
same,Potency,[2],inactive
CCCN(CCC)S(=O)(=O)c1ccc(C(=O)O)cc1,Potency,[1],inactive
same,Potency,[2],inactive
CCOC(=O)Nc1ccc2c(c1)N(C(=O)CCN1CCOCC1)c1ccccc1S2,Potency,[1],inactive
same,Potency,[2],inactive
CC(=O)O[C@H]1C[C@@H]2CC[C@@H]3[C@H](CC[C@@]4(C)[C@H]3C[C@H]([N+]3(C)CCCCC3)[C@@H]4OC(C)=O)[C@@]2(C)C[C@@H]1N1CCCCC1,Potency,[1],inactive
same,Potency,[2],inactive
COc1cc(C)nc(-n2nc(C)cc2OC)n1,Potency,[1],inactive
same,Potency,[2],inactive
CCCCCCCCCCCCCCCCO,Potency,[1],inactive
same,Potency,[2],inactive
O=C(Nc1ccc([N+](=O)[O-])cc1)Nc1ccc([N+](=O)[O-])cc1,Potency,[1],inactive
same,Potency,[2],inactive
C[N+]12CCC(CC1)C(OC(=O)C(O)(c1ccccc1)c1ccccc1)C2 (configuration not stated),Potency,[1],inactive
same,Potency,[2],inactive
CCCCN1C[C@H](O)[C@@H](O)[C@H](O)[C@H]1CO,Potency,[1],inactive
same,Potency,[2],inactive
COc1cc(O)c(C(=O)c2ccccc2)cc1S(=O)(=O)O,Potency,[1],inactive
same,Potency,[2],inactive
Cc1cc(NS(=O)(=O)c2ccc(N)cc2)nc(C)n1,Potency,[1],inactive
same,Potency,[2],inactive
CCCc1ncc(C[n+]2ccccc2C)c(N)n1,Potency,[1],inactive
same,Potency,[2],inactive
C[C@@H](O)[C@H]1C(=O)N2C(C(=O)O)=C(S[C@@H]3CN[C@H](CNS(N)(=O)=O)C3)[C@H](C)[C@H]12,Potency,[1],inactive
same,Potency,[2],inactive
O=S(=O)(O)c1ccc(O)cc1,Potency,[1],inactive
same,Potency,[2],inactive
CC(O)Cn1cnc2c1c(=O)n(C)c(=O)n2C (configuration not stated),Potency,[1],inactive
same,Potency,[2],inactive
O=c1[nH]c(=O)n([C@H]2C[C@H](O)[C@@H](CO)O2)cc1F,Potency,[1],inactive
same,Potency,[2],inactive
Nc1ccc(S(=O)(=O)Nc2cnc3ccccc3n2)cc1,Potency,[1],inactive
same,Potency,[2],inactive
O=C1[C@H](CC[C@H](O)c2ccc(F)cc2)[C@@H](c2ccc(O)cc2)N1c1ccc(F)cc1,Potency,[1],inactive
same,Potency,[2],inactive
same,outcome,[3],inactive
same,outcome,[4],inactive
same,outcome,[5],inactive
same,outcome,[6],inactive
Oc1ccc(Cl)cc1Cc1cc(Cl)ccc1O,Potency,[2],inactive
C=C[C@H]1CN2CC[C@H]1C[C@H]2[C@H](O)c1ccnc2ccc(OC)cc12,Potency,[1],inactive
same,Potency,[2],inactive
same,outcome,[3],inactive
same,outcome,[4],inactive
same,outcome,[5],inactive
same,outcome,[6],inactive
CCCCCCCCCCCCSCCOCCO,Potency,[1],inactive
same,Potency,[2],inactive
